Results as given in PubChem BioAssay AID463173 (ICCB-Longwood Screening Facility, Harvard Medical School, 2010).
The campaign covered roughly 52,000 compounds. About 4,300 (8.3%) were called active. This excerpt belongs to a sample that is enriched for actives. Unmarked numbers belong to inactive results. No stated cut-off is given here; in the data, active means survival mostly below about 52% (no sharp cut-off); inactive means mostly above about 56%.

Test system: DeltatarO mutant
Experiment: S. aureus survival, RN4220 and DeltatarO strains – OD600, teichoic acid synthesis inhibitors, primary screen (AID 463173)
Settings: S. aureus RN4220 wild type/DeltatarO growth, OD600, 18 h, stronger effect = lower value, screened at 18.75 µg/mL (by protocol)

SMILES	survival
COc1cccc(-c2noc(-c3cc4ccccc4oc3=O)n2)c1OC	102%
CC(C)c1ccc(NC(=O)C2(C)Cc3ccccc3C(=O)O2)cc1 (stereo not drawn)	106%
Cc1cc(Nc2cccc(Cl)c2)nc2ccc(NC(=O)c3cccnc3)cc12	91%
CC(=O)c1ccc(NS(=O)(=O)c2ccc3[nH]c4c(c3c2)CCCCCC4)cc1	84%
Cc1c(NC(=O)c2cc(=O)c3ccccc3o2)c(=O)n(-c2ccccc2)n1C	67%
Cc1ccccc1Cc1c(C)nc2nc(SCC(=O)NC(C)c3ccccc3)nn2c1C (stereo not drawn)	57% (active)
CSc1ccc(CCNC(=O)C2CCCN(S(=O)(=O)N(C)c3ccc(F)cc3)C2)cc1 (stereo not drawn)	74%
CCOc1c(Br)cc(C2CC(=O)Nc3cc4c(cc32)OCO4)cc1OC (stereo not drawn)	127%
Cc1ccc2oc(C(=O)N3CCC(c4nc5ccccc5s4)CC3)c(C)c2c1	52%
COC(=O)c1cc2sc(Cl)cc2n1Cc1nc(-c2ccccc2C)oc1C	78%
CSc1ncc2c(n1)-c1ccccc1N(Cc1ccc(Cl)cc1)S2(=O)=O	98%
Cc1cccc(C(=O)Nc2nnc(S(=O)(=O)N3CCOCC3)s2)c1	58%
CCCC(O)=NS(=O)(=O)c1ccc(N=NN(C)C)cc1	94%
COc1ccccc1CNC(=O)c1sc2nc3n(c(=O)c2c1C)CCC3	103%
CCS(=O)(=O)c1oc(-c2ccc(F)cc2)nc1S(=O)(=O)c1ccccc1	-5% (active)
Cc1cc2nc(N(Cc3cccnc3)C(=O)c3ccc(Cl)s3)sc2cc1C	32% (active)
COc1ccc(Cl)cc1NC(=O)c1ccc(CN2C(=O)CCn3nc(C)cc32)cc1	66%
COc1cccc(C2C=C(c3ccccc3)Nc3c(C(=O)Nc4ccccc4)cnn32)c1OC (stereo not drawn)	13% (active)
COc1ccc(N2CCN(C(=O)CSc3c4c(nc5ccc(Cl)cc35)CCCC4)CC2)cc1	35% (active)
CCOC(=O)c1ccccc1NC(=O)Cn1c(=O)n(Cc2nc(-c3ccccc3)no2)c(=O)c2ccccc21	72%
CCOc1ccc(C(=O)Nc2cccc(NC(=O)c3ccc(C(C)(C)C)cc3)c2)cc1Br	81%
CN1CCN(C(c2ccccc2Cl)c2sc3nc(-c4ccco4)nn3c2O)CC1 (stereo not drawn)	131%
O=C(c1cccn1-c1nnc(N2CCCC2)s1)N1CCN(c2ccccc2)CC1	25% (active)
COc1ccc(OC)c(NC(=O)Cc2c(C(=O)O)[nH]c3ccc(Cl)cc23)c1	54%

SMILES	survival
CC1=C(c2ccc(C)cc2)S(=O)(=O)N(Cc2ccc(C(=O)NCc3ccccc3)cc2)C1=O	81%
CCOc1ccc(-n2c(=O)c3c(C)c(C)sc3n(CC(=O)NCCc3ccccc3)c2=O)cc1	84%
CC(=O)c1cccc(NC(=O)c2cc3c(s2)-c2c(C)cccc2OC3)c1	120%
CC(=O)OC1CC(C)N(C(=O)c2ccccc2)c2ccc(C)cc21 (stereo not drawn)	67%
COc1ccc(-c2[nH]c(-c3ccc(C)cc3)nc2SCC(=O)NCC2CCCO2)cc1 (stereo not drawn)	82%
Cc1ccc(CNc2ncnc3c2c(-c2ccccc2)cn3-c2ccccc2)cc1	90%
CCOC(=O)c1c(-c2ccccc2)oc2ccc(NS(=O)(=O)c3ccc(C(C)C)cc3)cc12	70%
Cc1ccc(C(C(=O)NCc2ccccc2)N(C(=O)C2COc3ccccc3O2)c2cccc(O)c2)o1 (stereo not drawn)	45% (active)
Cc1cccc2nc(-c3ccccn3)c(Nc3ccccc3)n12	24%
CSc1cccc(NC(=O)C2CCCN(S(=O)(=O)c3ccc4c(c3)CCCN4C(C)=O)C2)c1 (stereo not drawn)	71%
Cc1cc2ccccc2n1-c1ccc(C(=O)N2CCC(C(=O)NCc3ccc(Cl)cc3)CC2)s1	67%
O=S(=O)(Nc1ccc(Br)cc1)c1ccc2nc(-c3ccccc3)[nH]c2c1	-1% (active)
CCOc1ccc(-c2nonc2NC(=O)c2oc3cc(C)ccc3c2C)cc1OCC	87%
COc1cccc(NC(=O)c2sc3nc(C)c(C(=O)Nc4ccc(C)cc4C)c(-c4ccco4)c3c2N)c1	79%
c1ccc(OCCn2c(COc3ccccc3)nc3ccccc32)cc1	0% (active)
CCOC(=O)N1CCC(NC(=O)c2ccc3c(c2)N(Cc2ccccc2)C(=O)c2ccccc2S3=O)CC1 (stereo not drawn)	57%
COc1ccc(Cl)cc1C1CC(=O)Nc2cc3c(cc21)OCCO3 (stereo not drawn)	102%
COC(=O)c1ccccc1NC(=O)c1ccc(COc2ccccc2Cl)o1	63%
CC(C)c1cnc2c(c1SCC(=O)N1CCCCC1)c(=O)n(C)c(=O)n2C	107%
COc1ccc(-c2nnc(SCC(=O)Oc3cc(C)ccc3C)o2)cc1	67%
CCOC(=O)Cn1c(C2CC(=O)N(c3ccc(C)cc3)C2)nc2ccccc21 (stereo not drawn)	66%
CCOc1ccc(NC(=O)CSc2nnc(-c3ccncc3)n2-c2ccccc2)cc1	122%
Cc1ccc(Cn2c(=O)n(CCCCC(=O)NCc3ccccc3Cl)c(=O)c3ccccc32)cc1	102%
COc1ccccc1-c1ncnn1-c1sc2c(c1C#N)CCCCC2	-2% (active)

SMILES	survival
CCC(Oc1ccccc1)C(=O)Nc1nnc(S(=O)(=O)Nc2ccccc2)s1 (stereo not drawn)	40% (active)
Cn1c(=O)c2c(-c3ccccc3)n3c(c2n(C)c1=O)C(c1cccc([N+](=O)[O-])c1)Nc1ccccc1-3 (stereo not drawn)	53%
C=C(C)CSc1nc2sc3c(c2c(=O)n1-c1ccccc1)CC(C(C)C)OC3 (stereo not drawn)	76%
Cc1ccc(NC(=O)Cn2ncn3c(cc4ccccc43)c2=O)cc1C	73%
COc1cc(C(=O)Oc2c(Sc3ccc(C)cc3)c(C)nn2-c2ccccc2)cc(OC)c1OC	109%
COc1cc(OC)c(C2Nc3ccccc3-c3nnc(SCc4ccccc4)nc3O2)cc1OC (stereo not drawn)	54%
NC(=O)N/N=C/c1ccc(-c2ccc(Cl)cc2)o1	87%
Cc1ccc(Nc2c(-c3ccc(N4CCOCC4)cc3)nc3ncccn23)cc1	139%
Cc1ccc(NC(=O)Cn2c(CCC(=O)O)ccc2-c2cccs2)cc1	56%
O=C(CSc1nc2c([nH]c3ccccc32)c(=O)n1-c1ccc(Cl)cc1)c1ccccc1	94%
Cc1coc2c(C)c3oc(=O)c(CCC(=O)NCCc4ccccc4F)c(C)c3cc12	57%
Cc1ccc(OCCn2c(-c3ccc(Cl)cc3)nc3ccccc3c2=O)c(C)c1	63%
Cc1cccc(CCNC(=O)C2CCCN(S(=O)(=O)c3ccc4c(c3)oc(=O)n4C)C2)c1 (stereo not drawn)	102%
CSc1cccc(Nc2cc(C(=O)NCCCN(Cc3ccccc3)C(C)C)c3ccccc3n2)c1	88%
Cc1cccc(NC(=O)c2ccc(N(Cc3ccccc3)S(C)(=O)=O)cc2)c1	48% (active)
Cc1cccc(C(=O)NC2=NC(c3ccc(Cl)cc3)CC(=O)N2)c1 (stereo not drawn)	88%
Cc1cc(N2CCCCC2)nc2ccc(NC(=O)/C=C/c3ccc(OCCC(C)C)cc3)cc12	56%
CCc1ccccc1N1C(=O)N(CC(=O)c2ccc(OC)cc2)c2ccccc2S1(=O)=O	79%
Cc1ccc(NC(=O)CSc2nccn2Cc2ccco2)cc1Cl	87%
O=C(Nc1ccc2nc(SCC(=O)N3CCCC3)sc2c1)c1ccc(Br)cc1	92%
O=C(Nc1ccc(F)c(Cl)c1)C1CCCN(c2ncnc3onc(-c4ccc(F)cc4)c23)C1 (stereo not drawn)	78%
Cc1cc(C)c(NC(=O)Cn2nnc(C(=O)NCc3cccs3)c2N)c(C)c1	91%
CCOC(=O)Nc1ccc(C(=O)OC)cc1	75%
CCOC(=O)C1CCCN(C(=O)c2ccc3c(c2)N(Cc2ccc(Cl)cc2)C(=O)c2ccccc2S3=O)C1 (stereo not drawn)	60%

SMILES	survival
CC1=C(C(=O)OCc2ccc(C)cc2)C(c2ccccc2C(F)(F)F)CC(=O)N1 (stereo not drawn)	124%
O=C(O)CCCNc1ncnc2ccccc12	92%
O=C(Cn1cc(S(=O)(=O)Cc2cccc(Cl)c2)c2ccccc21)NCc1ccccc1Cl	91%
Cc1ccc([C@H]2Nc3ccc(S(=O)(=O)Nc4cccc(Cl)c4C)cc3[C@H]3C=CC[C@H]32)cc1	50%
O=C(Oc1cccc(-n2cnnn2)c1)C1CCCCC1	94%
CCn1c(CN2CCCCC2)nc2cc(NC(=O)COc3cc(C)ccc3C(C)C)ccc21	73%
CNc1oc(-c2ccc(COc3ccc(C)cc3)o2)nc1C#N	77%
CCOC(=O)C1CCN(C(=O)c2ccc3c(=O)n4nc(Nc5ccccc5)sc4nc3c2)CC1	117%
CCCOc1cccc(C(=O)Nc2cc(-c3nc4ccccc4[nH]3)ccc2C)c1	56% (active)
CCCCN1CC(c2nc3ccccc3n2CCCCOc2c(C)cccc2C)CC1=O (stereo not drawn)	46% (active)
COc1ccc(N2CCN(Cc3nc4c(c(=O)[nH]c(=O)n4C)n3Cc3ccccc3F)CC2)cc1	119%
Cc1ccc(C2c3[nH]c4ccccc4c3CCN2C(=O)CSc2ccccc2)cc1 (stereo not drawn)	69%
CC(C)Oc1cccc(C(=O)Nc2ccc(-c3nc4cc(Cl)cc(Cl)c4o3)cc2)c1	55%
Cc1ccc(NC(=O)CCc2nc(-c3ccccc3F)no2)c(C)c1	93%
COc1ccccc1NC(=O)C1=C(C)Nc2nc(CCCO)nn2C1c1cccc(O)c1 (stereo not drawn)	144%
Cc1ccccc1Cn1c(=O)n(CCC(=O)NCc2ccco2)c(=O)c2sccc21	106%
CCOc1cc(C(=O)N2CCC(c3ccncc3)CC2)cc(OCC)c1OCC	17% (active)
Cc1cc(C)cc(OCC(=O)N2CCC(c3nc4ccccc4s3)CC2)c1	85%
CCOC(=O)c1cnc(NCc2ccccc2OC)c2ccccc12	89%
CCC(=O)Nc1nnc(S(=O)(=O)N(C)Cc2ccc(Cl)cc2)s1	94%
Cc1cccc(CCNC(=O)CCc2c(C)nc3c(c(C)nn3-c3ccccc3)c2C)c1	48% (active)
